# IL1B secr inh = blocks inflammasome-driven IL-1 beta release; activity change, % at 57.5 µM; THP-1 LPS/ATP IL-1B secretion, AlphaLISA, 16 h; stronger effect = lower value; 360,000 tested, 4.7% active; in the data active = activity change below about -50%; inconclusive = mostly about -30% to -49%; also: % is scaled to controls: 0 for no effect and ±100 for the full control effect
#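 THP-1 cells pretreated 1 hr with compounds (up to 57.5 uM final), then stimulated with LPS (250 ng/mL final) plus ATP (1.25 mM final); secreted IL-1B measured by AlphaLISA after 16 hr, decreased signal indicating inhibition.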
# TDP1 cell noCPT = qHTS for Inhibitors of human tyrosyl-DNA phosphodiesterase 1 (TDP1): qHTS in cells in absence of CPT | DT40 Tdp1-/- hTDP1 cells, no CPT, ATP luminescence, 48 h | Potency, µM (titrated, usually from 46.2 µM), for the others: top-dose activity change, negative = growth inhibition, actives largely listed as inhibitors | 420,000 tested, 15% active; also: potency is read from the fitted curve at half-maximal effect; % is scaled to controls: 0 for no effect and ±100 for the full control effect; nearly all actives have a fitted effect of over 55% in size
#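 Chicken DT40 Tdp1-/- cells complemented with human TDP1, screened without camptothecin (DMSO vehicle only), 400 cells/well. Compounds pin-transferred, cells incubated at 37 °C for at least 48 hr. Growth read as ATP-dependent luminescence (CellTiter-Glo, 30 min at RT).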
# HepG2 viability = HepG2 cytotoxicity, counter-screen for TGF-b inhibitors | HepG2 CAGA-GFP viability, ATP luminescence, 18 h | Potency, µM (titrated, usually from 46.1 µM), for inactives: top-dose activity change, negative = cytotoxicity, most hits filed as cytotoxic | 410,000 tested, 0.76% active; also: potency is read from the fitted curve at half-maximal effect
#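 HepG2 CAGA-GFP cells (1000/well, DMEM with 1% FBS) received compound, then TGF-beta at 500 pg/mL final, and were incubated 18 hours at 37 degrees C. Viability was read by CellTiter-Glo luminescence. Media-only wells were set as complete cell-killing and DMSO as no toxicity.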
# TDP1 inh = blocks human tyrosyl-DNA phosphodiesterase 1; recombinant TDP1, AlphaScreen DNA substrate cleavage; Potency, µM (doses to about 130 µM), for the others: at the top dose activity change, negative = inhibition, usual class: inhibitors; 350,000 tested, 0.28% active; AID 485290; also: potency is read from the fitted curve at half-maximal effect; % is scaled to controls: 0 for no effect and ±100 for the full control effect; nearly all actives have a fitted effect of over 40% in size
# Target sequence (Q9NUW8 whole entry, looked up): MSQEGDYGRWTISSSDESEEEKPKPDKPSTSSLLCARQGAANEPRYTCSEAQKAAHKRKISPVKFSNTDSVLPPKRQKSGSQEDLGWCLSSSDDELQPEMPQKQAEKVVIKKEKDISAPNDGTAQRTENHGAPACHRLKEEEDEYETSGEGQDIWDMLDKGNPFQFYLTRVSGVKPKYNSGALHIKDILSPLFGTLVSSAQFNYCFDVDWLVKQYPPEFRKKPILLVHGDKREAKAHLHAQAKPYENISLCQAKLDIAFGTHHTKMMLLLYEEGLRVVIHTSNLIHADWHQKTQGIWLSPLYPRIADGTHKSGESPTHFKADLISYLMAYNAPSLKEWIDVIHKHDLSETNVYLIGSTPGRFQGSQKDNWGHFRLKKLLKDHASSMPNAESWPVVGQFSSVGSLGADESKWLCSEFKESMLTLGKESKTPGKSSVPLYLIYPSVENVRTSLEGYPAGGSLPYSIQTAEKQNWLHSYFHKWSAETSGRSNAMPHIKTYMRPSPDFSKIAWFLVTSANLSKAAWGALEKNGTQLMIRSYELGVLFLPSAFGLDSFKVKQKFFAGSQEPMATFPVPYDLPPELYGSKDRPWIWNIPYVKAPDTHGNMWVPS
#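 Compounds were preincubated with Tdp1 (1 nM final) for 15 min at room temperature before substrate (15 nM final) started a 5 min reaction; beads (10 ug/ml final) were then added for 10 min before AlphaScreen detection.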
# TGFb SMAD3 inh = blocks TGF-b signaling; HepG2 CAGA-GFP TGF-b/SMAD3 reporter, GFP fluorescence, 18 h; TGF-beta stimulated, 500 pg/mL final; Potency, µM (top dose mostly 46.1 µM), inactives show at the highest dose activity, negative = inhibition, usual class: inhibitors; 410,000 tested, 1.2% active; also: potency is read from the fitted curve at half-maximal effect; % is scaled to controls: 0 for no effect and ±100 for the full control effect; nearly all actives have a fitted effect of over 65% in size
#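 Inhibition of TGF-beta-driven CAGA-GFP reporter expression in HEPG2 cells is measured by cellular GFP fluorescence after 18 h stimulation with 500 pg/mL recombinant TGF-beta in 1% FBS medium at 37 degrees C.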
# DT40 TDP1 CPT = growth inhibition of DT40 Tdp1-/-;hTDP1 cells with camptothecin (screen for TDP1 inhibitors). chicken DT40 Tdp1-/-;hTDP1 cells + 20 nM CPT, ATP luminescence, 48 h. Potency, µM (top dose mostly 46.2 µM), for the others: top-dose activity change, negative = growth inhibition, hits mostly inhibitors. 420,000 tested, 12% active; also: potency is read from the fitted curve at half-maximal effect; % is scaled to controls: 0 for no effect and ±100 for the full control effect; nearly all actives have a fitted effect of over 55% in size
#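 Cell growth measured by CellTiter-Glo luminescence after a minimum 48 h, 37 C compound exposure with 20 nM CPT in Tdp1-knockout DT40 cells stably expressing hTDP1, seeded 400/well; qHTS titration format.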
# * marks the source's active call; other numbers are inactive results; u = inconclusive; x = no result given; [ ] = remark or other dose. This is a sample that favours compounds with a hit; in the whole collection about 18% have one here. Unless noted, calls follow the shape of the dose curve; as a rule, active = well fitted curve in the direction sought with a large enough effect; inconclusive = small, poorly fitted or top-dose-only effect, or another doubt; inactive = no such curve, though single readings can be large; an effect the other way counts as inactive or inconclusive.
SMILES,IL1B secr inh,TDP1 cell noCPT,HepG2 viability,TDP1 inh,TGFb SMAD3 inh,DT40 TDP1 CPT
COc1cc(C)ccc1OCc1cc(C(=O)N2C[C@H]3CC[C@H]2C3)no1,4.6,10.4%,8.0%,-0.3%,0.7%,-3.4%
Cc1cc(C)c(Nc2nc3ccccc3n3c(C)nnc23)c(C)c1,x,13µM*,-4.3%,6.5%,-17.2%,14.6µM*
OCC(O)C[n+]1cccc(Br)c1 (stereo not given),x,-20.1%,-20.3%,x,16.4%,8.4%
Nc1nc(N)c(N=Nc2ccc(S(N)(=O)=O)cc2)c(=O)[nH]1,5.1,-9.9%,4.6%,-1.3%,11.4%,-5.1%
CCNc1ncc2nc(-c3ccc(F)cc3)c(=O)n(CCC#N)c2n1,x,-11.2%,x,x,x,1.3%
COc1ccc(C2=NS(=O)(=O)N(C)C(C(=O)NC3CCCCC3)=C2)cc1,-10.7,6.51µM*,-14.2%,x,-10.0%,-27.9%
Cc1ccccc1NC(=O)c1c(C)oc2ccc(O)c(CN3CCOCC3)c12,x,23.1µM*,-43.9%,-6.1%,u,20.6µM*
COc1cccc(Cc2nc3cccnc3n2C2CCN(C(=O)c3n[nH]c4c3CCCC4)CC2)c1,x,-18.2%,x,x,x,3.5%[9.04 µM]
COc1ccccc1-c1cnc(C(O)c2cc(Cl)cc(Cl)c2)[nH]1 (stereo not given),-5.0,u,-20.8%,x,11.2µM*,20.6µM*
O=c1cc(-c2ccccc2O)oc2c(O)c(O)ccc12,x,29.9µM*,x,x,x,23.7µM*
COc1ccc(N2CCN(C(=O)CCCN3C(=O)c4cccc5cccc(c45)C3=O)CC2)cc1,-15.5,16.4µM*,-13.9%,9.6%,-8.4%,u
c1ccc(CCN2CCN=C2Nc2ccccc2)cc1,-6.9,-16.8%,3.1%,x,-25.7%,-21.1%
CC1CCN(S(=O)(=O)c2ccc3c(c2)N(CC(=O)NCCCN2CCCCC2)C(=O)CS3)CC1,u,-2.2%,-1.0%,1.9%,-0.3%,-23.4%
CN(Cc1ccccc1)C(=O)c1[nH]cnc1C(=O)NC1CCN(C(=O)OC(C)(C)C)CC1,14.6,u,-5.0%,3.4%,-18.6%,20.6µM*
C=CCn1c(O)c(N=NC(=O)OCC)c2ccccc21,12.8,u,7.2%,0.0%,-11.7%,u
CCOC(=O)c1[nH]c2ccc(OCC)cc2c1NC(=O)CN1CCN(c2ccccc2)CC1,-18.7,u,9.8%,4.1%,-2.2%,20.6µM*
CC1CN(C(C)C)C(C)CC1OC(=O)c1ccccc1 (stereo not given),8.7,3.4%,-2.5%,x,2.1%,-2.1%
Nc1ccccc1S(=O)(=O)Nc1cccc2cccnc12,x,x,x,21.3%,x,x
CCN(CC)S(=O)(=O)c1cccc(-c2nc3n(n2)Cc2ccccc2-3)c1,-16.6,23.1µM*,-7.7%,4.8%,0.9%,u
C#CCn1cc(C=C2C(=O)c3ccccc3C2=O)c2ccccc21,7.2,20.6µM*,-0.6%,5.5%,7.1%,23.1µM*
CCN(c1ccc(NC(=O)COC(=O)/C=C/c2ccco2)cc1)C(C)C,-2.1,18.4µM*,3.6%,6.3%,-5.4%,25.9µM*
